Laboratory results from PubChem BioAssay (NCI).
About 83,000 compounds went through this panel and 20% of them were active in at least one assay; those are over-represented in the sample as a whole.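 How to read the values: 0–100, growth inhibition (40 = 60% inhibited); 0, no net growth; -100 to 0, cell death (-40 = 40% of starting cells died; -100 = all dead).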 Activity calls are given as the source filed them. How the source made its calls: active means growth percent below 10; inactive means the rest.

Test system: HT29 colon
Test: NCI-60 one-dose screen, 48 h (100 = growth as untreated, 0 = no growth, -100 = all killed)
Settings: 10 µM unless noted

| SMILES | growth |
| --- | --- |
| CC(C)OC1=C(Cl)C(=O)c2ccccc2C1=O | 113% (inactive) |
| CS(=O)(=O)Nc1cccc(C(=O)NCc2ccc(N3CCOCC3)cc2)c1 | 95% (inactive) |
| COc1ccc(S(=O)(=O)ON=C2C=C(C)C(=O)C(C)=C2)cc1 | 93.3% (inactive) |
| CCOC(=O)c1c(Cl)c2c(n1Cc1cc(OC)cc(OC)c1)-c1oncc1CCC2 | 3.92% (active) |
| NC(=S)N/N=C1\c2ccccc2-c2c(F)c(F)c(F)c(F)c21 | 52.8% (inactive) |
| COCCOC1=C(Cl)C(=O)c2ccccc2C1=O | 99% (inactive) |
| O=C1C(OCCOc2ccccc2)=C(OCCOc2ccccc2)C(=O)c2ccccc21 | 107% (inactive) |
| N#Cc1c(O)c2c(c(O)c1C#N)C(=O)c1ccccc1C2=O | 0.694% (active) |
| COc1cc(/C=C/C(=O)CC(=O)/C=C/c2cc(Br)c(OC)c(OC)c2)cc(Br)c1OC | 103% (inactive) |
| CCN1CCN(c2ccc(Nc3ncc4ccc5ncn(C(C)C)c5c4n3)nc2)CC1 | 5.37% (active) |
| Nc1nc2c(s1)CCc1c-2c(Br)n(Cc2ccccc2)c1Br | 97.6% (inactive) |
| O=c1onc(-c2ccccc2)c2ccccc12 | 109% (inactive) |
| CCCCCn1c(=N)n(CC(O)COc2cccc(C)c2)c2ccccc21 (stereo not drawn) | 72.7% (inactive) |
| COc1ccc(-c2nn(-c3ccc(NC(=O)c4ccc(Cl)c(Cl)c4)cc3)cc2-c2ccncc2)cc1Cl | -27.7% (active) |
| CCC(C)Oc1cc(/C=N/NC(=O)c2cnn3c2NC(c2ccccc2)C3)ccc1OC (stereo not drawn) | 15% (inactive) |
| COc1cccc(OC)c1OC(=O)c1ccccc1 | 107% (inactive) |
| C=C[C@H]1C[C@@H]2C[C@@H]3[C@H]4C/C=C\C(=O)NCCCC5NC(=O)C(=C(O)/C=C/[C@@H]4CC(=O)[C@H]3[C@@H]2[C@H]1C)C5=O (stereo partly drawn) | -76% (active) |
| Cc1nc2ccc(Cl)cc2n1C | 98.8% (inactive) |
| C=C1CC[C@@H]2[C@@](C)(CCC[C@]2(C)C(=O)O)[C@@H]1CC[C@H](CO)CCO | 104% (inactive) |

| SMILES | growth |
| --- | --- |
| Fc1c[c-]c(-c2ccccn2)c(F)c1.Fc1c[c-]c(-c2ccccn2)c(F)c1.[Cl][Pt+].[Cl][Pt+].c1ccc([PH+](C[PH+](c2ccccc2)c2ccccc2)c2ccccc2)cc1 | 7.78% (active) |
| O=C(NCc1cccnc1)c1ccc([N+](=O)[O-])o1 | -68.5% (active) |
| COc1ccc(NS(=O)(=O)c2ccc(-c3cnc(C4CC4)o3)cc2)cc1 | 19% (inactive) |
| NC1=NC(c2ccccc2OS(=O)(=O)c2ccc(Br)cc2)n2c(nc3ccccc32)N1 (stereo not drawn) | 92.1% (inactive) |
| O=C(Nc1ccccc1)Oc1cccc2cccnc12 | 28.5% (inactive) |
| CCC12CCC3c4ccc(O)cc4CCC3C1CC(O)C2O (stereo not drawn) | 96.9% (inactive) |
| Cc1ccc(S(=O)(=O)N2CCc3ccc(O)c4c3C2Cc2ccc3c(c2-4)OCO3)cc1 (stereo not drawn) | 52.3% (inactive) |
| COC(=O)c1c2c(c(C)[n+]([O-])c1C)C(=O)C=C(NCc1cccc(OC)c1)C2=O | 2.57% (active) |
| O=C(c1cnn2c1NC(c1ccc(F)cc1)C2)N1CCCCC1 (stereo not drawn) | 103% (inactive) |
| O=C1NC(=O)C2(CCCC2C(=O)O)N1 (stereo not drawn) | 108% (inactive) |
| CON=C1C[C@]2(C[C@@H]3C[C@@H](C/C=C(\C)C[C@@H](C)/C=C/C=C4\CO[C@@H]5[C@H](O)C(C)=C[C@@H](C(=O)O3)[C@]45O)O2)O[C@H](/C(C)=C/C(C)C)[C@H]1C | 32.4% (inactive) |
| COc1cc(/C=C/C(=O)C(=Cc2ccc(F)c(F)c2)C(=O)/C=C/c2ccc(O)c(OC)c2)ccc1O | -31.4% (active) |
| CCOC(=O)c1[nH]c2cc(Cl)ccc2c1[C@@H](C(=O)NC(C)(C)C)N(CC)C(=O)CCCCC#Cc1cccc2c1CN(C1CCC(=O)NC1=O)C2=O (stereo partly drawn) | 8.65% (active) |
| O=C1/C(=C/c2ccccc2F)CNC/C1=C\c1ccccc1F | -35.4% (active) |
| COc1cc(C2C3=C(COC3=O)N(CCO)c3cc4c(cc32)OCO4)cc(OC)c1O (stereo not drawn) | 8.44% (active) |
| CCCCCCCC/C=C\CCCCCCCCOc1cccc(CC(=O)NCC[N+]2(C)CCOCC2)c1 | 53.5% (inactive) |
| COc1ccccc1CNCCCCCCCCCCCCN1C(=O)c2ccc3c4c(ccc(c24)C1=O)C(=O)N(CCCCCCCCCCCCNCc1ccccc1OC)C3=O | 53.4% (inactive) |
| CC(C)NCC(O)COc1ccc(CCOCC2CC2)cc1 (stereo not drawn) | 97.9% (inactive) |
| Clc1ccc(C2=NN(c3ccccc3)[C@H](c3cn(-c4ccccc4)nc3-c3ccccc3)C2)cc1 | 94.6% (inactive) |
